Screening data deposited in PubChem BioAssay by National Center for Advancing Translational Sciences (NCATS).
Many of the other results were omitted from the sample, so hits are more common in it than they were.
SARS PLpro yeast: qHTS of Yeast-based Assay for SARS-CoV PLP | S. cerevisiae expressing SARS-CoV PLpro, growth rescue | Potency, µM (highest dose often 32.9 µM), without a hit: at the highest dose activity, positive = growth rescue, hits mostly activators | 330,000 tested, 0.19% active; calls by dose curve; further: potency means the concentration at half of the fitted maximal effect; 0% is about no effect; nearly all actives have a fitted effect of over 55% in size
LmPK inhibitor: qHTS Assay for Inhibitors of Leishmania Mexicana Pyruvate Kinase (LmPK) | Potency, µM (doses to about 57.5 µM), inactives show top-dose activity change, negative = inhibition, usual class: inhibitors | purified LmPK, Kinase-Glo ATP luminescence, 1 h | 290,000 tested, 0.37% active | AID 1721, 2009 | Q27686; further: potency means the concentration at half of the fitted maximal effect; on the % scale 0 is the no-effect control and ±100 the full control effect
Target sequence (Q27686 whole entry, looked up): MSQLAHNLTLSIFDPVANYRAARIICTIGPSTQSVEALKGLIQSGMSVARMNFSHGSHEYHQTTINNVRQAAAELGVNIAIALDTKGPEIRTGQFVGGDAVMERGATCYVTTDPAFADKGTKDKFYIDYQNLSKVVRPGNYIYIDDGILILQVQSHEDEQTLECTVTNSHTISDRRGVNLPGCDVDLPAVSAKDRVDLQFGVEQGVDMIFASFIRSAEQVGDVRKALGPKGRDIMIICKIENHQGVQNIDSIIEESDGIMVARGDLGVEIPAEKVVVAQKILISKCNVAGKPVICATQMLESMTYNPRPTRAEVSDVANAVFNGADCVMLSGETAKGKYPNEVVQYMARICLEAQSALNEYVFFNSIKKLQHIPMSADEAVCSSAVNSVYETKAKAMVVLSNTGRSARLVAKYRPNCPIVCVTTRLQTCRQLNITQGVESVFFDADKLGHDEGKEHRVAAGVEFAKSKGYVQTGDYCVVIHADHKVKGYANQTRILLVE
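Screened at intermediate enzyme activity to detect both inhibitors and activators: LmPK at 0.1 nM, with a 0.5 nM enzyme column as activation reference. PEP 0.5 mM, ADP 0.1 mM; ATP detected by luminescence after 1 h.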
CHX counter: Cycloheximide Counterscreen for Small Molecule Inhibitors of Shiga Toxin; cell reporter, cycloheximide protein synthesis inhibition counterscreen; max response, %; 300,000 tested, 12% active; AID 2314, 2010; in the data active means max response mostly above about 13%, no sharp cut-off; inactive means mostly below about 14%; further: read at 38.3 µM for the half of the compounds with a filed dose; 0% is about no effect
Shiga toxin inh: A qHTS for Small Molecule Inhibitors of Shiga Toxin; 290,000 tested, 9.2% active; Vero cells, Shiga toxin protein synthesis inhibition reporter; AID 2315, 2010; inhibition, % at 38.7 µM; in the data active means inhibition mostly above about 28%, no sharp cut-off; inactive means mostly below about 43%; further: 0% is about no effect
NS1 inh: qHTS Assay for Inhibitors of Influenza NS1 Protein Function; Potency, µM (titrated, usually from 46.1 µM), inactives show top-dose activity, positive = more growth; 270,000 tested, 0.4% active; calls by dose curve; further: potency means the concentration at half of the fitted maximal effect; actives are rising curves; nearly all actives have a fitted effect of over 50% in size
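Growth recovery, yeast-based: influenza A NS1 expressed in S. cerevisiae causes slow growth, and suppressors are detected by OD600. The parent strain without NS1 is used as positive control.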
Tb PYK inh: qHTS of Trypanosoma Brucei Inhibitors; pyruvate kinase (Trypanosoma brucei), Q57TT1; TbPYK enzyme, Kinase-Glo Plus ATP luminescence, 45 min; Potency, µM (doses to about 76.8 µM), without a hit: at the top dose activity, negative = inhibition, hits mostly inhibitors; 410,000 tested, 0.12% active; AID 624173, 2012; further: potency means the concentration at half of the fitted maximal effect; on the % scale 0 is the no-effect control and ±100 the full control effect; nearly all actives have a fitted effect of over 50% in size
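Luminescent Kinase-Glo Plus end-point after 45 min room-temperature reaction of T. brucei pyruvate kinase started with 130 uM ADP (final). Buffer TEA 50 mM pH 7.2 with KCl, MgCl2, BSA, Tween-20; titration-based qHTS with fitted concentration-effect curves.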
* = called active by the depositor; u = inconclusive; x = not tested or not shown; + = active, no number; ! = not active in a repeat; [ ] = remark or other dose. Unless noted, the call rests on the fitted dose curve; in most records, active means well fitted curve in the direction sought with a large enough effect; inconclusive means small, poorly fitted or top-dose-only effect, or another doubt; inactive means no such curve, though single readings can be large; an effect the other way counts as inactive or inconclusive.

SMILES	SARS PLpro yeast	LmPK inhibitor	CHX counter	Shiga toxin inh	NS1 inh	Tb PYK inh
Clc1nnc2c3ccccc3ccn12	x	x	x	x	x	-7%
Cc1ccc(C(=O)Nc2cccc(-c3ccc(N4CCOCC4)nn3)c2)cc1	6%	x	x	x	x	4%
Cc1cc(C)nc(Nc2nc3ccccc3[nH]2)n1	4%	2%	29*	90*	-22%	-8%
Clc1ccc(-n2nnc(-c3nccs3)n2)cc1Cl	-5%	-3%	29*	74*	-32%	u
CCCOc1ccc(/C=N/NC(=O)c2c(-c3ccccc3)noc2C)cc1OC	-8%	5%	-2	-5	-1%	x
CCOC(=O)c1nn(-c2ccc(OC)cc2)c(=O)c2c(NC(=O)Cc3ccccc3)scc12	x	x	10	-1	x	x
COc1cccc(-c2cn3nc4c(nc3n2)CCCC4)c1	-8%	11µM*	16*	27	-11%	u
C/C(N)=C(/C#N)C(=O)CSc1nnc(Nc2cccc(C)c2C)s1	2%	-4%	22*	40*	4%	2%
Cn1cc(CCC(=O)N2CCCC(C(=O)c3cccc4ccccc34)C2)cn1 (centres undefined)	1%	-5%	36*	21	-7%	0%
COc1ccc(-c2csc3ncnc(Nc4ccc(OC)cc4OC)c23)cc1	x	x	x	x	x	1%
N#Cc1c2n(c(=S)n(-c3ccccc3)c1=O)CCCCC2	28%	-3%	14*	-7	x	10%
N#C/C(=C\C=C\c1ccccc1[N+](=O)[O-])c1nc(-c2ccc3c(c2)OCO3)cs1	6%	7%	-1	-4	16%	0%
O=C(COC(=O)Cc1ccc(S(=O)(=O)N2CCOCC2)s1)Nc1ccc(F)cc1F	-5%	x	x	x	x	-6%
Cc1cccc(-c2[nH]ncc2-c2ccc3ncccc3n2)n1	x	x	x	x	x	2%[157 µM]
CN[C@H](CC(C)C)C(=O)N[C@H]1C(=O)N[C@@H](CC(N)=O)C(=O)N[C@H]2C(=O)N[C@H]3C(=O)N[C@H](C(=O)N[C@H](C(=O)O)c4cc(O)cc(O)c4-c4cc3ccc4O)[C@H](O)c3ccc(c(Cl)c3)Oc3cc2cc(c3O[C@@H]2OC(CO)[C@@H](O)[C@H](O)[C@H]2O[C@H]2C[C@](C)(N)[C@H](O)[C@H](C)O2)Oc2ccc(cc2Cl)[C@H]1O (some centres undefined)	x	x	x	x	x	2%
Cc1ccc(OCCCCn2cnc3ccccc32)cc1	1%	14%[11.5 µM]	40*	88*	x	1%
N/C(=N\NC(=O)c1cccs1)c1cc2cc(Cl)ccc2oc1=O	0%	-4%	36*	49*	8%	4%
COc1ccc(/C(C)=N/NC(=O)Cc2ccc(Cl)cc2)cc1	-4%	-1%	-2	x	-4%	-6%
COc1cccc(/C=N/N2CCN(c3ccccc3OC)CC2)c1	-4%	-7%	49*	+	6%	3%
COCCNC(=O)/C(C#N)=C/c1ccc(O)cc1	-6%	13µM*	19*	32	-1%	u
CC(=O)c1ccc(S(=O)(=O)N2CCCc3ccccc32)cc1	-4%	-5%	11*	27	14%	2%
O=c1[nH]c(COc2ccc(Cl)cc2Br)nc2ccccc12	-15%	2%	51*	127*	-3%	3%
NC(=O)C1=NOC(CNc2ncc(C(F)(F)F)cc2Cl)C1 (centres undefined)	1%	3%	36*	87*	6%	-2%
CCOC(=O)c1sc2nc(OCCN3CCOCC3)cc(C)c2c1N	x	x	x	x	x	-1%
